Measurements as given in PubChem BioAssay (NCATS).
Records with an inconclusive call do not appear. Unmarked numbers belong to inactive results. Calls of active or inactive are those of the source. Calls follow the shape of the dose curve; as a rule, active = well fitted cell-killing curve with a large enough effect; inconclusive = small, poorly fitted or top-dose-only effect, or effect the other way; inactive = no such curve, though single readings can be large or run the other way.

experiment: Quantitative High-Throughput drug screen in 47 multiple myeloma cell lines against the NCATS MIPE library collection: KMS28PE_JCRB cell viability assay (AID 1918983); conditions: KMS28PE multiple myeloma viability, CellTiter-Glo ATP, 48 h; series mostly up to 45.8 µM; viability, % of DMSO control: at the top concentration; also: nearly all actives have a fitted effect of over 35% in size
Description: PI: Beverly A. Mock Ph.D.
Laboratory of Cancer Biology and Genetics,
Center for Cancer Research, National Cancer Institute,
National Institute of Health, Bethesda, Maryland
Drug resistance and disease progression are common in multiple myeloma (MM) patients, underscoring the need for new therapeutic combinations. […] We hypothesized that effective combinations would reduce MYC expression and enhance p16 activity. […] These preclinical data identify potentially useful drug combinations for evaluation in drug-resistant MM and reveal potential mechanisms of combined drug sensitivity.
Described herein is the primary MIPE qHTS used to cherrypick compounds. Validated compounds were then further tested for potential synergistic activiy.
[1] Peat TJ, Gaikwad SM, Dubois W, Gyabaah-Kessie N, Zhang S, Gorjifard S, Phyo Z, Andres M, Hughitt VK, Simpson RM, Miller MA, Girvin AT, Taylor A, Williams D, D'Antonio N, Zhang Y, Rajagopalan A, Flietner E, Wilson K, Zhang X, Shinn P, Klumpp-Thomas C, McKnight C, Itkin Z, Chen L, Kazandijian D, Zhang J, Michalowski AM, Simmons JK, Keats J, Thomas CJ, Mock BA. Drug combinations identified by high-throughput screening promote cell cycle transition and upregulate Smad pathways in myeloma. Cancer Lett. 2023 Aug 1;568:216284. doi: 10.1016/j.canlet.2023.216284. Epub 2023 Jun 24. PMID: 37356470; PMCID: PMC10408729.
SEQUENCE No. (e.g., 1, 2, 3, etc.); […] (e.g., Cells, Incubation, Reagent, etc.); VALUE and DESCRIPTION.
1; Cells; 5 uL; white, solid bottom 1536-well Greiner assay plate.
2; Compounds; 23 nL; Kalypsis pin tool (Wako USA) equipped with a 1536-well pin head to transfer to the assay plates.
3; Incubation; 48 hours; 37C incubation.
4; Reagent;5uL; CellTiter Glo (Promega).
5; Detector; 425V; Luminescence; Viewlux PerkinElmer.
NOTES (numbers refer to Sequence numbers above)
1. The cell-based screening methods employed in this study were like those previously published. Briefly, the corresponding myeloma cell lines were screened in 1,536-well plates with 500 cells, 5-uL per well for inhibition of cell viability (assessed by measuring ATP levels with CellTiterGlo).
2. NCATS MIPE 4.0 library of approved and investigational drugs were added using the Kalypsis pin tool. Wells treated with DMSO only for 100% viability and media only for 0% viability were used as controls.
3. The assay plates were covered and incubated for 48 hours in a 37C, 5% CO2 incubator with controlled humidity.
4. After 48 hours, CellTilter-GloTM luminescent substrate mix (Promega) reagent was added to the assay plate and plates we incubated for 5 min at room temperature.
5. Signal was measured as median relative luminescence units on a ViewLux (PerkinElmer) multiplate reader.
[1] Heske CM, Davis MI, Baumgart JT, Wilson K, Gormally MV, Chen L, Zhang X, Ceribelli M, Duveau DY, Guha R, Ferrer M, Arnaldez FI, Ji J, Tran HL, Zhang Y, Mendoza A, Helman LJ, Thomas CJ. Matrix Screen Identifies Synergistic Combination of PARP Inhibitors and Nicotinamide Phosphoribosyltransferase (NAMPT) Inhibitors in Ewing Sarcoma. Clin Cancer Res. 2017 Dec 1;23(23):7301-7311. doi: 10.1158/1078-0432.CCR-17-1121. Epub 2017 Sep 12. PMID: 28899971; PMCID: PMC6636827.
Potency is read from the fitted curve at half-maximal effect.

Structure (SMILES) | viability, % of DMSO control | Potency
CCN(c1ccccc1)c1cc(NC)[n+](C)c(C)n1 | 120% | –
Cc1cc(-c2ccc(CC(=O)Nc3ccc(-c4cccnc4)cc3)cc2)ccn1 | – | 13.2 µM (active)
O=C1CCc2cc(OCCCCc3nnnn3C3CCCCC3)ccc2N1 | 113% | –
O=C1[C@H](Cc2ccc(O)cc2)N2C(=O)CCN(C(=O)NCc3ccccc3)[C@H]2CN1Cc1cccc2ccccc12 | – | 9.35 µM (active)
CCCC(CCC)C(=O)O | 155% | –
CCn1cc(C(=O)O)c(=O)c2cc(F)c(N3CCNC(C)C3)c(F)c21 (stereo not given) | 132% | –
CCCCCCCc1ccc(CCc2cccc(O)c2C(=O)O)cc1 | 129% | –
CCCCNc1cc(C(=O)O)cc(S(N)(=O)=O)c1Oc1ccccc1 | 132% | –
Nc1nccc(-c2ccc3noc(-c4ccc(Cl)cc4)c3c2)n1 | 132% | –
Cc1[nH]c(=O)c(C#N)cc1-c1ccc2nccn2c1 | 111% | –
S=C(NCc1ccc2c(c1)OCO2)N1CCN(c2ncnc3c2oc2ccccc23)CC1 | – | 6.05 µM (active)
COc1ccc(-c2ccc3c(N4CCOC[C@H]4C)nc(N4CCOC[C@H]4C)nc3n2)cc1CO | – | 0.0235 µM (active)
CN[C@@H](C)C(=O)N[C@H]1CCCC[C@H]2CC[C@@H](C(=O)N[C@@H](c3ccccc3)c3cn(CCCCc4ccc(CCCCn5cc([C@@H](NC(=O)[C@@H]6CC[C@@H]7CCCC[C@H](NC(=O)[C@H](C)NC)C(=O)N76)c6ccccc6)nn5)cc4)nn3)N2C1=O | 164% | –
COc1ccc(CCN2CCN(CCCc3ccccc3)CC2)cc1OC | 115% | –
c1ccc(-c2nn3c(c2-c2ccnc4cc(OCCN5CCOCC5)ccc24)CCC3)nc1 | – | 23.5 µM (active)
OCCC#Cc1nc(-c2ccc(F)cc2)c(-c2ccncc2)n1CCCc1ccccc1 | 122% | –
O=C(O)CCc1ccc(NCc2cccc(Oc3ccccc3)c2)cc1 | 118% | –
Cc1cc2c(F)c(Oc3ncnn4cc(OC[C@@H](C)O)c(C)c34)ccc2[nH]1 | – | 20.9 µM (active)
OCCn1cc(-c2cnc3nnn(Cc4ccc5ncccc5c4)c3n2)cn1 | 177% | –
NC(=O)c1ccc(I)c([N+](=O)[O-])c1 | 135% | –

Structure (SMILES) | viability, % of DMSO control | Potency
O=C(Nc1cccnc1)N1CCC(Cc2cccc(Oc3ccc(C(F)(F)F)cn3)c2)CC1 | – | 16.6 µM (active)
CCC(C)N(C)C(=O)c1cc2ccccc2c(-c2ccccc2Cl)n1 (stereo not given) | 127% | –
CCN(CC)CCCC(C)Nc1ccnc2cc(Cl)ccc12 (stereo not given) | 106% | –
COc1ccc(-c2ccc3c(N4CCOCC4)nc(N4C[C@@H](C)O[C@@H](C)C4)nc3n2)cc1CO | – | 0.187 µM (active)
NCCCC(N)(C(=O)O)C(F)F (stereo not given) | 103% | –
CCOc1cc(C(=O)Nc2ccc(Cl)c(-c3nc4ccccc4[nH]3)c2)cc(OCC)c1OCC | 111% | –
Clc1cccc(Cl)c1NC1=NCCN1 | 126% | –
N=c1nc(N2CCCCC2)cc(N)n1O | 151% | –
CCc1cncnc1N1CCN(Cc2nc3ccc(C(F)(F)F)cc3[nH]2)CC1 | – | 20.9 µM (active)
COc1ccccc1[C@H](c1cccc2ccccc12)[C@@](C)(C#N)C(=O)N1CCC(c2cccc(C(F)(F)F)c2)CC1 | – | 4.18 µM (active)
c1ccc([C@H]2CN3CCSC3=N2)cc1 | 134% | –
COc1cc2nccc(Oc3ccc(NC(=O)NC4CC4)c(Cl)c3)c2cc1C(N)=O | – | 13.2 µM (active)
O=c1[nH]c(-c2ccc(C(F)(F)F)cc2)nc2c1CSCC2 | 146% | –
CCc1ccc(CCOc2ccc(CC3SC(=O)NC3=O)cc2)nc1 (stereo not given) | 129% | –
CN(C)c1ccc(C2Nc3ccc4ccccc4c3C3=C2C(=O)CC(C)(C)C3)cc1Br (stereo not given) | – | 23.5 µM (active)
CCCn1c(=O)c2[nH]c(C34CC5CC3C[C@@H](C5)C4)nc2n(CCC)c1=O | – | 20.9 µM (active)
O=C(C1CC1)N1CC[C@@H](Cn2c(-c3ccc(-c4ccc5occc5c4)cc3)nc3cnccc32)C1 | 111% | –
COc1ccccc1-c1cccc(-c2c(O)c3cc(C#N)c(Cl)cc3[nH]c2=O)c1 | 113% [at 92.2 µM] | –
NNCCc1ccccc1 | – | 9.35 µM (active)
Cc1cnc(NC(=O)C2=C(O)c3ccccc3S(=O)(=O)N2C)s1 | 112% | –
